The text below walks through data of PubChem BioAssay AID624267 (The Scripps Research Institute Molecular Screening Center, 2012).

About 1,400 (0.39%) of roughly 360,000 compounds were called active. This excerpt belongs to a sample that is enriched for actives. Values without a mark were called inactive. Rule as the data show it: active = inhibition above about 21%; inactive = the rest.

Sequence of Receptor-interacting serine/threonine-protein kinase 2 (Homo sapiens) (O43353 whole entry, looked up): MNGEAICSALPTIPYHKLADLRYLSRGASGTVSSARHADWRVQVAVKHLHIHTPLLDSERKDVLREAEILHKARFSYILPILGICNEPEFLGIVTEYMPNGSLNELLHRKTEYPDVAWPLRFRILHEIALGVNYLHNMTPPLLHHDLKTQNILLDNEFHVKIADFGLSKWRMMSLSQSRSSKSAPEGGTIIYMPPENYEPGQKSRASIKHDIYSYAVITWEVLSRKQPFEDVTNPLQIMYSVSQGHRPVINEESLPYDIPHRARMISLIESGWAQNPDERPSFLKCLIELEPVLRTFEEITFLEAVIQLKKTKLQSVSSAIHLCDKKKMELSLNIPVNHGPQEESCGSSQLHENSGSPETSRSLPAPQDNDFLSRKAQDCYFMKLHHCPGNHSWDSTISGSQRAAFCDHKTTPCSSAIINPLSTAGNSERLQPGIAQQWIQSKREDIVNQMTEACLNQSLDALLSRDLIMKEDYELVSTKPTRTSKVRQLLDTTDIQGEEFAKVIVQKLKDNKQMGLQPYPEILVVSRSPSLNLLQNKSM

The assay concerns the target Receptor-interacting serine/threonine-protein kinase 2 (Homo sapiens) (UniProt O43353). In words: inhibitors of RIPK2 association with NOD2 – fluorescence, CHO cells, BLA complementation, primary screen (AID 624267).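 Also: 0% = vehicle only and 100% = reference blocker.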 The settings on record: CHO BLA complementation NOD2-RIPK2, CCF4 ratio; at 4.98 µM; active compounds read high.
Broadly, the inhibition is the relative decrease from the control value, in per cent. With `CCCOC(=O)c1ccc(N2C(=O)c3ccccc3C2=O)cc1`, the inhibition was 1.19%.

`CN(C)CCCO/N=C(\c1ccccc1)c1ccncc1`: the inhibition is -6.88%. As for `CC(C)(C)c1nnc(NC(=O)C2c3ccccc3Oc3ccccc32)s1`, the figure is 13.8%.

Consider `CN(C)/C=C(/C(=O)c1ccccc1)S(=O)(=O)c1ccc(Cl)cc1`, for which the inhibition was 10.5%. The same measure for `Cc1cc(NS(=O)(=O)c2ccc(NC(=S)NC(=O)c3ccc(F)cc3Cl)cc2)no1`: -13%. The same measure for `O=C(COC(=O)c1ccccc1NC(=O)c1ccco1)Nc1ccc2c(c1)OC(F)(F)O2`: -2.03%; for `O=C(CNS(=O)(=O)c1ccc2ccccc2c1)Nc1ccc(F)c(F)c1F`: -7.54%; for `O=C(CCN1CCc2ccccc2C(O)(c2ccccc2)C1)c1ccc2c(c1)OCCO2` (centres undefined): 26.2% (active). The same measure for `COc1ccc(OC)c(CN2C(=O)CCC2(C)C(=O)NC2CCCCCC2)c1` (centres undefined): -0.24%. As for `O=C(O)CCC(=O)Nc1ccc(N2CCOCC2)cc1`, the inhibition was -4.21%. The same measure for `Cc1nnc(SCC(=O)Nn2cnnc2)s1`: 34.9% (active). As for `Cc1ccccc1C(=O)NCC(c1ccco1)N1CCc2ccccc21` (centres undefined), the figure is 7.15%.

Consider `Cc1cccc(OC(C)C(=O)N2CCc3ccccc3C2)c1` (centres undefined), for which the inhibition is -10.7%. The same measure for `COc1cccc(C(=O)NNC(=O)/C=C/c2ccccc2)c1`: -14.4%. As for `NC(CSC12CC3CC(CC(C3)C1)C2)C(=O)O` (centres undefined), the inhibition was 2.91%. The same measure for `CCOc1ccccc1NC(=O)CCS(=O)(=O)c1cccc2nsnc12`: 5.35%. Turning to `O=C(CN1C(=O)NC2(CCOc3ccccc32)C1=O)Nc1cccc([N+](=O)[O-])c1` (centres undefined), the inhibition was 5.36%. Turning to `C[C@@H](NC(=O)c1nc[nH]c1C(=O)N1CCN(C(=O)OC(C)(C)C)CC1)c1ccccc1`, the inhibition was 1.84%. As for `O=C(CNC(=O)OCc1ccccc1)Oc1cc2oc(=O)cc(-c3ccccc3)c2cc1Cl`, the inhibition is 52.2% (active). `CCCc1ccc(-c2csc(NC(=O)Cc3cccs3)n2)cc1`: the inhibition was 21.1% (active). The same measure for `COc1cccc(CC(=O)OCC(=O)NCc2ccc3c(c2)OCO3)c1`: 9.81%.

In the case of `COC(=O)C1=C(C(=O)c2ccc(C)cc2)C(c2ccccc2)n2nnnc2N1` (centres undefined), the inhibition was 2.81%.

With `CCCCn1nnnc1C1(C)CCC(=O)N1Cc1ccc(OC)c(OC)c1` (centres undefined), the inhibition was -13.3%.

Take `[O-][n+]1onc2c1CCc1[nH]c(-c3ccccc3)nc1-2`: the inhibition is -6.67%. Take `CC(C)N1C(=O)c2ccccc2NC(=O)C1C(=O)NCc1cccs1` (centres undefined): the inhibition is -11.7%. For the compound `CCSc1nnc(SCC(=O)NNC(=O)c2ccccc2F)s1`, the inhibition was -9.88%.

Take `COc1cccc(-c2cnc(C(O)c3ccccc3OC)[nH]2)c1` (centres undefined): the inhibition is -4.35%. The same measure for `CCN(C(=O)CSc1cccc[n+]1[O-])c1ccccc1`: 1.91%; for `CCOC(=O)C1=C(c2ccccc2)NC(=O)NC1c1cc(OCC)c(O)c([N+](=O)[O-])c1` (centres undefined): 6.34%; for `O[C@H]1C[C@H](c2ccc(Cl)cc2)N(Cc2cccs2)C[C@@H]1n1cc(C2CC2)nn1`: 21.6% (active). Consider `COc1cc(S(=O)(=O)Nc2ncn[nH]2)ccc1Cl`, for which the inhibition is 3.73%. As for `O[C@@H]1C[C@H](c2ccccc2)N(Cc2cccs2)C[C@H]1n1cc(C2CC2)nn1`, the figure is -9.47%; as for `CCOC(=O)C1=C(C)Nc2sc(C(=O)c3ccc(Br)cc3)c(N)c2C1c1ccc(C(=O)OC)cc1` (centres undefined), 27% (active); as for `CCOc1ccc2c(=O)c(-c3ccc4c(c3)OCCCO4)c(C)oc2c1`, -5.36%.

`O=C(O)CC(Cc1ccccc1)C(=O)Nc1ccc([N+](=O)[O-])cc1` (centres undefined): the inhibition was -1.04%. Consider `NS(=O)(=O)c1cccc(NC(=O)COC(=O)c2cc([N+](=O)[O-])ccc2N2CCCC2)c1`, for which the inhibition was -11.1%. For `Nc1ncnc2c1ncn2[C@@H]1O[C@H](C(=O)NS(=O)(=O)c2c(Cl)nc3sccn23)[C@@H](O)[C@H]1O`, the inhibition was -5.91%.

For `Fc1ccc(N2N=C(c3cccs3)CC2c2ccco2)c(F)c1` (centres undefined), the inhibition is -13.7%.

With `COc1ccc(C2CC(c3cccs3)Nc3nnnn32)cc1` (centres undefined), the inhibition was -2.81%. With `CCO[C@@H]1OC(C(N)=O)=C[C@H](c2ccc(Br)cc2)[C@H]1CCCO`, the inhibition is -17.7%. The same measure for `CCSc1ccccc1C(=O)Nc1ccc2c(c1)OCO2`: 1.86%. With `Nc1c(-c2cccc(Cl)c2)cnn1-c1cccc([N+](=O)[O-])c1`, the inhibition was -0.26%.

On to `CN(CCC(=O)Nc1cc(S(=O)(=O)N(C)C)ccc1Cl)CC(=O)Nc1ccc(F)cc1`, for which the inhibition is -1.55%. In the case of `COC(=O)c1ccc(C2NC(=O)NC(C)=C2C(=O)N(C)C)cc1` (centres undefined), the inhibition was -10%. With `O=S(=O)(Nc1ccccn1)c1cccc(S(=O)(=O)c2ccc(Cl)cc2)c1`, the inhibition was -8.24%. As for `O=C(CN1C(=O)NC2(CCCCC2)C1=O)N1CCN(C(=O)c2cccs2)CC1`, the figure is -8.73%; as for `CCN(CC)S(=O)(=O)c1ccc2[nH]c(=O)cc(C(=O)N(C)C3CCS(=O)(=O)C3)c2c1` (centres undefined), -6.75%; as for `Cc1cccc(NC(=O)c2nc(S(=O)(=O)Cc3ccccc3)ncc2Cl)c1`, 90.3% (active). In the case of `COc1cc(NS(=O)(=O)c2ccc3ccccc3c2)c2ncccc2c1`, the inhibition is 29.3% (active). As for `COc1ccc(NC(C)=O)cc1NC(=O)CN1CCN(C2c3ccccc3-c3ccccc32)CC1`, the figure is -1.12%. With `O=C(CSc1ncn[nH]1)Nc1nc(-c2cccc([N+](=O)[O-])c2)cs1`, the inhibition is 21.5% (active).

Consider `CN1CCN(S(=O)(=O)c2cccc(C(=O)N3CCc4ccccc43)c2)CC1`, for which the inhibition was 2.86%. As for `CNC(=S)N/N=C/c1ccc(OCc2ccccc2)c(Br)c1`, the figure is 33.9% (active); as for `CCOc1ccc(-c2nnc3ccc(SC)nn23)cc1`, 9.56%; as for `CN1CCC[C@@H]1CCO[C@](C)(c1ccccc1)c1ccc(Cl)cc1`, 14.6%.

`COc1ccc(C(C(=O)NCc2ccccc2)n2c(=O)c(-c3ccccc3)nc3ccccc32)cc1` (centres undefined): the inhibition was -6.05%. For the compound `Cc1ccc(S(=O)(=O)n2cnc3ccccc32)c(C)c1`, the inhibition was 3.17%.

Take `CN(C)S(=O)(=O)c1cccc(C(=O)OCC(=O)N2CCCC2=O)c1`: the inhibition is -8.86%. The same measure for `O=[N+]([O-])c1ccc(COc2ccccc2CN2CCOCC2)cc1`: -0.03%; for `C/C(CC(C)C)=N\Oc1nc(C)cc(C)n1`: -7.31%; for `O=C1NC(=O)C2C1C(c1ccc([N+](=O)[O-])cc1)=NN2Cc1ccccc1` (centres undefined): 43.2% (active). `COc1cccc(C(=O)OCc2cc(=O)oc3c(C)c(C)ccc23)c1OC`: the inhibition is -0.79%.

On to `COc1ccc(-c2nc3n(c2Br)CCC3)cc1`, for which the inhibition was -7.99%. As for `COc1cccc2sc(N(CCCN(C)C)C(=O)CCS(=O)(=O)c3ccccc3)nc12`, the figure is 31.7% (active); as for `CCCn1nc(Oc2nc(NC(C)C)nc(N(C)C)n2)ccc1=O`, -6.09%. The same measure for `COC(=O)[C@]1(C)CCC[C@@]2(C)C3CC[C@]4(OC(C)=O)C[C@@]3(CCC21)CC4=NO` (some centres undefined): 6.55%. The same measure for `CCCCN(CCCC)CCCNC(=O)CN1C(=O)COc2ccc(S(=O)(=O)N3CCC(C)CC3)cc21`: -2.68%; for `CCCc1c(C(=O)Nc2ccc(F)cc2)cnn1-c1ccccc1`: -3.44%.

`C[C@@H]1CN([C@H](C)CO)C(=O)c2cc(-c3ccc(F)cc3)cnc2O[C@H]1CN(C)C(=O)c1ccc(F)cc1`: the inhibition was -5.43%. Regarding `Cc1ccc(CS(=O)(=O)CCC(=O)NCc2ccc(F)cc2)cc1`, the inhibition was 10.2%. Turning to `O=C(/C=C/c1ccc(N2CCOCC2)cc1)c1ccccc1`, the inhibition is 30.6% (active). As for `O=C1N(c2ccc(Cl)cc2)C(c2ccc(Cl)cc2)N2CCCN12` (centres undefined), the figure is 8.61%; as for `CC(OC(=O)c1cc2ccccc2o1)C(=O)Nc1ccc(N2CCOCC2)cc1` (centres undefined), -6.36%; as for `CCN(C(=O)Cc1nc(N)n[nH]1)C1(C(=O)Nc2ccccc2)CCCCC1`, -2.08%. Regarding `COCCCNC(=O)CN1CCN(Cc2ccccc2Cl)C1=O`, the inhibition was 5.43%. As for `NC(=O)COc1ccccc1C(=O)NC12CC3CC(CC(C3)C1)C2`, the figure is 2.45%. As for `O=[N+]([O-])/C=C/c1ccc2c(ccn2Cc2ccccc2)c1`, the figure is 87.9% (active). Turning to `Cn1nnnc1SCC(=O)NNC(=O)c1ccc(Br)cc1`, the inhibition was -2.01%. As for `CN1CCN(CCCNC(=O)c2ccc(/C=C3\Oc4ccccc4N(Cc4ccc(Cl)cc4)C3=O)cc2)CC1`, the figure is 33.1% (active). Turning to `O=C(COc1ccccc1Cl)Nc1ccc(C(=O)c2ccc(C(=O)O)cc2)cc1`, the inhibition was 2.32%.

Consider `CC(=O)Oc1cccc(N2C(=O)CC(Nc3ccc(N4CCOCC4)cc3)C2=O)c1` (centres undefined), for which the inhibition was -13.9%. As to `Cc1cccc(COc2ccccc2/C=N/Nc2ccc([N+](=O)[O-])cc2)c1`, the inhibition was 31.1% (active). As for `Cc1ccc(NC(=O)CCCNC(=O)c2ccc(Cl)cc2)cc1S(=O)(=O)N1CCOCC1`, the figure is -6.45%; as for `COc1ccc(CCNC(=O)CCc2cn(C)c3ccccc23)c(OC)c1`, 3.29%; as for `O=C(/C=C(O)/C=C/c1ccc(O)cc1)/C=C/c1ccc(O)cc1`, 56.9% (active). The same measure for `CC(C)c1cc(C(=O)N/N=C/c2ccoc2)c(O)c(C(C)C)c1`: -15.4%; for `COCCCn1c(Cc2csc(Nc3cccc(Cl)c3)n2)nnc1SCC(=O)OC1CCCCC1`: -7.45%. The same measure for `Cc1ccc(C(=O)Nc2c(-c3ccccc3)[nH][nH]c2=O)cc1`: -2.83%; for `N#CCCN(C(=O)COC(=O)c1ccc(S(=O)(=O)N2CCCCCC2)cc1)c1ccccc1`: -9.9%.
